# In PubChem BioAssay (Tox21):
# Records with an inconclusive call do not appear. Entries that show only a call come without a potency. A number with no mark means an inactive call. Calls of active or inactive are those of the source. Unless noted, the call rests on the fitted dose curve; in most records, active means well fitted curve in the direction sought with a large enough effect in the repeat runs; inconclusive means weak or mixed curves; inactive means no such curve, though single readings can be large; an effect the other way counts as inactive or inconclusive.
# Legend:
# [1] = target: Retinoic acid receptor RXR-alpha (Homo sapiens) (UniProt P19793); assay: qHTS assay to identify small molecule agonists of the RXR signaling pathway (AID 1159527; calls by dose curve; further: nearly all actives have a fitted effect of over 35% in size)
# Sequence of Retinoic acid receptor RXR-alpha (Homo sapiens) (P19793 whole entry, looked up): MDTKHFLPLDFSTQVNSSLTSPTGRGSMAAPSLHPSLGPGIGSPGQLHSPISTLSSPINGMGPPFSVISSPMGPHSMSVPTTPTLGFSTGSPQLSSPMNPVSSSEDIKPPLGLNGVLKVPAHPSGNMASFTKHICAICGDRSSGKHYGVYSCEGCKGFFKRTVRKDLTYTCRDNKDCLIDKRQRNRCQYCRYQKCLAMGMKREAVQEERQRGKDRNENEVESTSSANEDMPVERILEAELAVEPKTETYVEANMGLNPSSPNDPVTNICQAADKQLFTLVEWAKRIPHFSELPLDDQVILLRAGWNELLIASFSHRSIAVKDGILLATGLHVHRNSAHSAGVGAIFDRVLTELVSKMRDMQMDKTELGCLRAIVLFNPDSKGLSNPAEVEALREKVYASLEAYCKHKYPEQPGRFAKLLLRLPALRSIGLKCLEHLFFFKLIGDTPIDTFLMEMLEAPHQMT
# Method in brief: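 Reporter activation is measured as beta-lactamase activity via FRET substrate cleavage (emission 460/530 nm) in HEK 293T cells expressing an RXR-alpha-driven bla construct, following 16 hr compound exposure at 37 C.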
# [2] = qHTS assay to identify small molecule antagonists of the estrogen related receptor (ERR) signaling pathway from Tox21 library - cell viability counter screen (AID 1224834); further: nearly all actives have a fitted effect of over 30% in size; further: potency means the concentration at half of the fitted maximal effect
# Method in brief: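 ERR reporter cells, 2,000 per well, rested 6 h, then exposed to compound in DMSO for 17.5 hours at 37 C. Viability read as fluorescence after 30 min with CellTiter-Fluor.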
# [3] = target: Luciferin 4-monooxygenase (Photinus pyralis) (UniProt P08659); assay: qHTS assay to identify small molecule inhibitors of firefly luciferase (AID 1224835); further: nearly all actives have a fitted effect of over 25% in size; further: potency means the concentration at half of the fitted maximal effect
# Sequence of Luciferin 4-monooxygenase (Photinus pyralis) (P08659 whole entry, looked up): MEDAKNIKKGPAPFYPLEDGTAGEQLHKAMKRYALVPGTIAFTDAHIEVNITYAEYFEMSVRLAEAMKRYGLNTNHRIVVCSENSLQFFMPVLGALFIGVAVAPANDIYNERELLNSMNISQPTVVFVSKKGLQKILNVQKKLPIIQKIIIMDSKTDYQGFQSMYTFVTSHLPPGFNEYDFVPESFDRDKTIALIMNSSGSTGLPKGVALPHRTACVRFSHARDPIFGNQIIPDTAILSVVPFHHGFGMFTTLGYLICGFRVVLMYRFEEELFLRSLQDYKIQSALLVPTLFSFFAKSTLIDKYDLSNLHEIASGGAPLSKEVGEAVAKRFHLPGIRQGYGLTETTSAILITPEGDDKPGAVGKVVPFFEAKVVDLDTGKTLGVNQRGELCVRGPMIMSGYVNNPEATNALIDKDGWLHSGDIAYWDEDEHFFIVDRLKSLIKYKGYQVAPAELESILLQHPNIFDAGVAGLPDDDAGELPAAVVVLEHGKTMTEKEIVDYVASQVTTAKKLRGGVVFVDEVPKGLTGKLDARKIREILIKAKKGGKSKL
# Method in brief: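 Quantitative HTS format; KM concentrations of both substrates. Purified P. pyralis FLuc activity quantified from luminescence images.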
# [4] = qHTS assay to identify small molecule agonists of the constitutive androstane receptor (CAR) signaling pathway - cell viability counter screen (AID 1224836); further: nearly all actives have a fitted effect of over 45% in size
# Method in brief: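 Fluorescence from CellTiter-Fluor indicates live cells after 23 h exposure. The human hepatoma line expresses hCAR and a CYP2B6-2.2kb reporter. Incubation medium contains 0.75 uM PK11195 (final).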
# [5] = qHTS assay to identify small molecule antagonists of the constitutive androstane receptor (CAR) signaling pathway - cell viability counter screen (AID 1224837); further: nearly all actives have a fitted effect of over 45% in size; further: potency means the concentration at half of the fitted maximal effect
# Method in brief: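 HepG2 cells stably carrying hCAR and CYP2B6-2.2kb reporter, stimulated with 50 nM CITCO and compounds at 15 concentrations for 23 h at 37 C. Viability measured by CellTiter-Fluor fluorescence.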
# [6] = qHTS assay to identify small molecule antagonists of the retinoid acid receptor (RAR) signaling pathway - cell viability counter screen (AID 1159551); further: nearly all actives have a fitted effect of over 35% in size
# Method in brief: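 C3RL4 RARE-luciferase cells, 1,000/well, incubated overnight, then dosed with compound plus 1 uM retinol (final). After 6 hr at 37 C, viability read by CellTiter-Glo ATP luminescence following 30 min at room temperature.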
# [7] = qHTS assay to identify small molecule antagonists of the retinoic acid receptor (RAR) signaling pathway (AID 1159552; further: nearly all actives have a fitted effect of over 50% in size)
# Method in brief: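 Overnight-plated C3RL4 reporter cells get compound, then retinol to 1 uM final; plates sit 6 hr at 37 C, 5% CO2. A luciferase reagent is added and light output recorded after 30 min at room temperature.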
# [8] = qHTS assay to identify small molecule agonists of the retinoic acid receptor (RAR) signaling pathway (AID 1159553); details: C3RL4 RARE luciferase reporter, agonist, 6 h; activation: at 73.3 µM (top of the series); further: potency means the concentration at half of the fitted maximal effect
# Method in brief: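 C3RL4 RARE-luciferase cells were seeded at 1,000/well and grown overnight at 37 C, then exposed to compounds for 6 hr at 37 C, 5% CO2. Luciferase reagent was added and luminescence was read after 30 min at room temperature.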
# [9] = qHTS assay to identify small molecule agonists of the RXR signaling pathway - cell viability counter screen (AID 1159529); further: nearly all actives have a fitted effect of over 50% in size
# Method in brief: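 Tox21 10K compounds were tested for cytotoxicity against GeneBLAzer RXR-alpha HEK 293T cells grown in 2% charcoal-stripped FBS. Exposure lasted 16 hr at 37 C, 5% CO2; viability read by CellTiter-Glo luminescence.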
# [10] = target: Nuclear receptor subfamily 1 group I member 3 (Homo sapiens) (UniProt Q14994); assay: qHTS assay to identify small molecule antagonists of the constitutive androstane receptor (CAR) signaling pathway (AID 1224838); further: nearly all actives have a fitted effect of over 40% in size
# Sequence of Nuclear receptor subfamily 1 group I member 3 (Homo sapiens) (Q14994 whole entry, looked up): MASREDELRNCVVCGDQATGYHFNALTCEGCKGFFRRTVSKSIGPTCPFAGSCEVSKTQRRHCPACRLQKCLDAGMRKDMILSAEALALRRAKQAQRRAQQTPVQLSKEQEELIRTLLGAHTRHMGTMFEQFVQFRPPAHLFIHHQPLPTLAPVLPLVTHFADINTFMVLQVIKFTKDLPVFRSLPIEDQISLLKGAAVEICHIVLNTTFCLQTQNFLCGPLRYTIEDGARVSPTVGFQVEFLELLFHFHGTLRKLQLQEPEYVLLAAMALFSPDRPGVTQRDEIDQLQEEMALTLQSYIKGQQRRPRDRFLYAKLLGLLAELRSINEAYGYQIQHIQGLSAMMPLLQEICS
# Method in brief: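 HepG2 cells stably carrying hCAR and a CYP2B6-2.2kb luciferase reporter, seeded 4 hrs before compound (15 concentrations). Stimulated with 50 nM CITCO for 24 hr at 37 C. ONE-Glo luminescence read after 30 min at room temperature.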
compound,measurement,setting,value
CCCCCN(CCCOC)C(=O)C(CCC(=O)O)NC(=O)c1ccc(Cl)c(Cl)c1 (stereo not drawn),Potency,[1],inactive
same,Potency,[2],inactive
same,Potency,[3],inactive
same,outcome,[4],inactive
same,Potency,[5],inactive
OC(CCN1CCCCC1)(c1ccccc1)c1ccccc1,Potency,[1],inactive
same,outcome,[6],inactive
same,Potency,[7],inactive
same,Potency,[8],inactive
same,Potency,[2],inactive
same,Potency,[3],inactive
same,outcome,[4],inactive
same,Potency,[5],inactive
CN[C@@H]1[C@H](O)[C@H](NC)[C@H]2O[C@@]3(O)C(=O)C[C@@H](C)O[C@H]3O[C@@H]2[C@H]1O,Potency,[1],inactive
same,outcome,[6],inactive
same,Potency,[7],inactive
same,Potency,[8],inactive
same,Potency,[2],inactive
same,Potency,[3],inactive
same,outcome,[4],inactive
same,Potency,[5],inactive
NC(=O)NC(=O)Cc1ccccc1,Potency,[1],inactive
same,outcome,[6],inactive
same,Potency,[7],inactive
same,Potency,[8],inactive
same,Potency,[2],inactive
same,Potency,[3],inactive
same,outcome,[4],inactive
same,Potency,[5],inactive
CC(C)COC(=O)COc1ccc(Cl)cc1Cl,Potency,[1],inactive
same,outcome,[6],inactive
same,Potency,[2],inactive
same,Potency,[3],11.2 µM (active)
same,outcome,[4],inactive
same,Potency,[5],inactive
c1ccccc1,Potency,[1],inactive
same,outcome,[6],inactive
same,Potency,[7],inactive
same,Potency,[8],inactive
same,Potency,[2],inactive
same,Potency,[3],inactive
same,outcome,[4],inactive
same,Potency,[5],inactive
CO/N=C(/C(=O)N[C@@H]1C(=O)N2C(C(=O)O)=C(Cn3nnc(C)n3)CS[C@H]12)c1csc(N)n1,Potency,[1],inactive
same,outcome,[6],inactive
same,Potency,[7],inactive
same,Potency,[8],inactive
same,Potency,[2],inactive
same,Potency,[3],inactive
same,outcome,[4],inactive
same,Potency,[5],inactive
CC(=O)c1ccc2c(c1)CCCC2,Potency,[1],inactive
same,outcome,[9],inactive
same,Potency,[8],inactive
same,Potency,[2],inactive
same,Potency,[5],inactive
same,Potency,[10],inactive
CCCCC(CC)COC(=O)c1ccccc1 (stereo not drawn),Potency,[1],inactive
same,outcome,[6],inactive
same,Potency,[8],inactive
same,Potency,[2],inactive
same,Potency,[3],inactive
same,outcome,[4],inactive
same,Potency,[5],inactive
same,Potency,[10],inactive
CCCCCCCCCCCCCCCC(=O)NCCO,Potency,[1],inactive
same,outcome,[6],inactive
same,Potency,[8],inactive
same,Potency,[2],inactive
same,Potency,[3],inactive
same,Potency,[5],inactive
same,Potency,[10],inactive
CCN1CN(CC)CN(CC)C1,Potency,[1],inactive
same,outcome,[6],inactive
same,Potency,[7],inactive
same,Potency,[8],inactive
same,Potency,[2],inactive
same,Potency,[3],inactive
same,outcome,[4],inactive
same,Potency,[5],inactive
Cc1ccccc1C(=O)N1CC/C(=N\OS(=O)(=O)O)c2ccc(Cl)cc21,Potency,[1],inactive
same,outcome,[6],inactive
same,Potency,[7],inactive
same,Potency,[8],inactive
same,Potency,[2],inactive
same,Potency,[3],inactive
same,outcome,[4],inactive
same,Potency,[5],inactive
O=P(O)(O)OCC(O)CO (stereo not drawn),Potency,[1],inactive
same,outcome,[6],inactive
same,Potency,[7],inactive
same,Potency,[2],inactive
same,Potency,[3],inactive
same,outcome,[4],inactive
same,Potency,[5],inactive
Cc1cccc(NC(=S)N(C)C)c1,outcome,[9],inactive
same,outcome,[6],inactive
same,Potency,[7],inactive
same,Potency,[8],inactive
same,Potency,[2],inactive
same,Potency,[3],inactive
same,outcome,[4],inactive
same,Potency,[5],61.1 µM (active)
CCNC(=O)/C=C/c1cccc(Br)c1,Potency,[1],inactive
same,outcome,[9],inactive
same,Potency,[2],inactive
same,Potency,[5],inactive
same,Potency,[10],inactive
CC(=O)OC[C@H]1O[C@@H](OC(C)=O)[C@H](OC(C)=O)[C@@H]1OC(C)=O,Potency,[1],inactive
same,Potency,[7],inactive
same,Potency,[8],inactive
same,Potency,[2],inactive
same,Potency,[3],inactive
same,outcome,[4],inactive
same,Potency,[5],inactive
Oc1ccccc1Cc1ccccc1O,Potency,[1],inactive
same,Potency,[7],inactive
same,Potency,[8],inactive
same,Potency,[2],inactive
same,Potency,[3],inactive
same,outcome,[4],inactive
same,Potency,[5],inactive
same,Potency,[10],inactive
COc1ccc(N=Nc2cc(C)c(N=Nc3ccc(S(=O)(=O)O)cc3)cc2OC)cc1,Potency,[1],inactive
same,outcome,[6],inactive
same,Potency,[7],inactive
same,Potency,[8],inactive
same,Potency,[2],19.3 µM (active)
same,Potency,[3],44.8 µM (active)
same,Potency,[10],inactive
CC(=O)OC(C(=O)c1ccccc1)c1ccccc1 (stereo not drawn),Potency,[1],inactive
same,outcome,[6],inactive
same,Potency,[7],inactive
same,Potency,[8],inactive
same,Potency,[2],inactive
same,Potency,[3],inactive
same,outcome,[4],inactive
same,Potency,[5],inactive
same,Potency,[10],inactive
CC(C)CCO,Potency,[1],inactive
same,outcome,[6],inactive
same,Potency,[7],inactive
same,Potency,[8],inactive
same,Potency,[2],inactive
same,Potency,[3],inactive
same,outcome,[4],inactive
same,Potency,[5],inactive
CC(=O)c1ccc(OCC(=O)N2CCCCC2)cc1,Potency,[1],inactive
same,Potency,[8],13.3 µM (active)
same,Potency,[2],inactive
same,outcome,[4],inactive
same,Potency,[5],inactive
same,Potency,[10],inactive
CC1(N)CCC(C(C)(C)N)CC1 (stereo not drawn),Potency,[1],inactive
same,outcome,[6],inactive
same,Potency,[8],inactive
same,Potency,[2],inactive
same,Potency,[3],inactive
same,outcome,[4],inactive
same,Potency,[5],inactive
O=c1cc(O)c(Cl)c[nH]1,Potency,[1],inactive
same,outcome,[6],inactive
same,Potency,[7],inactive
same,Potency,[8],inactive
same,Potency,[2],inactive
same,Potency,[3],inactive
same,outcome,[4],inactive
same,Potency,[5],inactive
CC(C)COC(=O)CCCCC(=O)OCC(C)C,Potency,[1],inactive
same,outcome,[6],inactive
same,Potency,[7],inactive
same,Potency,[8],inactive
same,Potency,[2],inactive
same,Potency,[3],inactive
same,outcome,[4],inactive
same,Potency,[5],inactive
CC1=CC[C@H](CC=O)C1(C)C,Potency,[1],inactive
same,outcome,[6],inactive
same,Potency,[7],inactive
same,Potency,[8],inactive
same,Potency,[2],inactive
same,Potency,[3],inactive
same,outcome,[4],inactive
same,Potency,[5],inactive
CO[Si](CCCS)(OC)OC,Potency,[1],inactive
same,outcome,[6],inactive
same,Potency,[7],inactive
same,Potency,[8],inactive
same,Potency,[2],inactive
same,Potency,[3],inactive
same,outcome,[4],inactive
same,Potency,[5],inactive
Nc1cc(Cl)cc(S(=O)(=O)O)c1O,Potency,[1],inactive
same,outcome,[6],inactive
same,Potency,[7],inactive
same,Potency,[8],inactive
same,Potency,[2],inactive
same,Potency,[3],inactive
same,outcome,[4],inactive
same,Potency,[5],inactive
same,Potency,[10],inactive
O=C(Nc1cccc(C2=NCCN2)c1)Nc1cccc(C2=NCCN2)c1,activation,[1],1.97% [at 15.8 µM]
same,"activity change, negative = cytotoxicity",[6],1.4% [at 19 µM]
same,"activity, negative = inhibition",[7],6.53% [at 19 µM]
same,Potency,[8],inactive
same,"viability change, negative = cytotoxic",[2],1.33% [at 19 µM]
same,"activity change, negative = inhibition",[3],-1.49% [at 23.6 µM]
same,"viability change, negative = cytotoxic",[4],0.131% [at 19 µM]
same,"activity change, negative = cytotoxicity",[5],1.51% [at 19 µM]
CCN(CCC#N)c1ccccc1,Potency,[1],inactive
same,outcome,[6],inactive
same,Potency,[7],inactive
same,Potency,[8],inactive
same,Potency,[2],inactive
same,Potency,[3],inactive
same,outcome,[4],inactive
same,Potency,[5],inactive
same,Potency,[10],inactive
Cc1cccc(Nc2ccncc2S(=O)(=O)NC(=O)NC(C)C)c1,Potency,[1],inactive
same,outcome,[6],inactive
same,Potency,[7],inactive
same,Potency,[8],inactive
same,Potency,[2],inactive
same,Potency,[3],inactive
same,outcome,[4],inactive
same,Potency,[5],inactive
CCC(O)C(C)(C)C (stereo not drawn),Potency,[1],inactive
same,outcome,[6],inactive
same,Potency,[7],inactive
same,Potency,[8],inactive
same,Potency,[2],inactive
same,Potency,[3],inactive
same,outcome,[4],inactive
same,Potency,[5],inactive
C=CCOc1c(Br)cc(C(C)(C)c2cc(Br)c(OCC=C)c(Br)c2)cc1Br,outcome,[9],inactive
same,outcome,[6],inactive
same,Potency,[7],inactive
same,Potency,[8],inactive
same,Potency,[2],inactive
same,Potency,[3],inactive
same,outcome,[4],inactive
same,Potency,[5],inactive
CNC(=O)NC,Potency,[1],inactive
same,outcome,[6],inactive
same,Potency,[7],inactive
same,Potency,[8],inactive
same,Potency,[2],inactive
same,Potency,[3],inactive
same,outcome,[4],inactive
same,Potency,[5],inactive
Cc1c(C(C)C)c(=O)n(-c2ccccc2)n1C,Potency,[1],inactive
same,outcome,[6],inactive
same,Potency,[8],inactive
same,Potency,[2],inactive
same,Potency,[3],inactive
same,outcome,[4],inactive
same,Potency,[5],inactive
same,Potency,[10],inactive
